# Measurements from PubChem BioAssay (NCATS).
# Inconclusive results are not listed. A call without a number means that no potency is given here. A number with no mark means an inactive call. Activity calls are given as the source filed them. Calls come from the whole dose curve. Numbered stars: 1 amine (or outer) side, 2 acyl side, 3 side chain; on linkers, the order of the positions; unused ones are H or OH. Bridge positions count the residues as written; N and C are the ends. Square brackets hold non-standard residues; d marks the D form. Peptide text beside a SMILES is read from it. * marks the point of attachment. X6 = NC1=N[C@@H](O)C[C@H]([C@H](N[*:1])C(=O)[*:2])N1; ΔAla(Z-3-ureido) = NC(=O)N/C=C(\N)C(=O)O; Octanoyl(6-Me) = CCC(C)CCCCC(=O)*; β3hOrn = NCCC[C@H](N)CC(=O)*; Dab = NCC[CH](N)C(=O)O; Dap = NC[C@H](N)C(=O)O
# Assay: Primary qHTS for inhibitors of SARS-S pseudo-typed particle cell entry (AID 1479145); note: nearly all actives have a fitted effect of over 45% in size
# Details: SARS-S pseudotyped particle cell entry, luciferase reporter; series mostly up to 57.1 µM
Compound,Potency,outcome,"activity change, negative = inhibition"
CNC[C@@H]1CC[C@@H](N)[C@@H](O[C@H]2[C@H](O)[C@@H](O[C@H]3OC[C@](C)(O)[C@H](NC)[C@H]3O)[C@H](N)C[C@@H]2N)O1,inactive,,
CO[C@H]1C[C@@H]2CC[C@@H](C)[C@@](O)(O2)C(=O)C(=O)N2CCCC[C@H]2C(=O)O[C@H]([C@H](C)C[C@@H]2CC[C@@H](OC(=O)C(C)(CO)CO)[C@H](OC)C2)CC(=O)[C@H](C)/C=C(\C)[C@@H](O)[C@@H](OC)C(=O)[C@H](C)C[C@H](C)/C=C/C=C/C=C/1C,inactive,,
CC(=O)OC1CCC2(C)C(=CCC3C2CCC2(C)C(c4cccnc4)=CCC32)C1 (stereo not given),inactive,,
CC(C)(C)NCC(O)COc1ccccc1C#N (stereo not given),inactive,,
CCOc1ccc(Cc2cc([C@@H]3O[C@H](CO)[C@@H](O)[C@H](O)[C@H]3O)ccc2Cl)cc1,inactive,,
CO/N=C(\C(=O)N[C@@H]1C(=O)N2C(C(=O)O)=C(CSc3cnns3)CS[C@H]12)c1csc(N)n1,inactive,,
O=P(O)(O)OP(=O)(O)O,inactive,,
CC1(C)S[C@@H]2[C@@H](N3C(=O)[C@@H](c4ccccc4)NC3(C)C)C(=O)N2[C@H]1C(=O)O,inactive,,
CNCC(O)c1ccc(OC(=O)C(C)(C)C)c(OC(=O)C(C)(C)C)c1 (stereo not given),inactive,,
CCCCC(=O)O,inactive,,
NCCC[C@H](N)CC(=O)N[C@H]1CNC(=O)[C@H]([C@H]2C[C@H](O)N=C(N)N2)NC(=O)/C(=C/NC(N)=O)NC(=O)[C@H](CO)NC(=O)[C@H](CO)NC1=O (β3hOrn-[Dap]SS[ΔAla(Z-3-ureido)][X6]; lactam 1-C),inactive,,
CS(=O)(=O)n1cc2c(n1)CN([C@H]1CO[C@H](c3cc(F)ccc3F)[C@@H](N)C1)C2,inactive,,
CO/N=C(\C(=O)N[C@@H]1C(=O)N2C(C(=O)O)=C(Cn3ccc(=N)n3CCO)CS[C@H]12)c1csc(N)n1,inactive,,
CN[C@H]1C(=O)N[C@@H]2Cc3ccc(cc3)Oc3cc4cc(c3O[C@@H]3O[C@H](C(=O)O)[C@@H](O)[C@H](O)[C@H]3NC(=O)CCCCCCCCC(C)C)Oc3ccc(cc3Cl)[C@@H](O)[C@@H]3NC(=O)[C@H](NC(=O)[C@@H]4NC(=O)[C@@H](NC2=O)c2cc(cc(O)c2Cl)Oc2cc1ccc2O)c1ccc(O)c(c1)-c1c(O[C@H]2O[C@H](CO)[C@@H](O)[C@H](O)[C@@H]2O)cc(O)cc1[C@@H](C(=O)NCCCN(C)C)NC3=O,inactive,,
CNC(=O)OCc1cccc(COC(=O)NC)n1,inactive,,
CSCCNc1nc(SCCC(F)(F)F)nc2c1ncn2[C@@H]1O[C@H](COP(=O)(O)OP(=O)(O)C(Cl)(Cl)P(=O)(O)O)[C@@H](O)[C@H]1O,inactive,,
COC(=S)NCCn1c([N+](=O)[O-])cnc1C,inactive,,
O=C(O[C@H]1C[N+]2(CCCOc3ccccc3)CCC1CC2)C(O)(c1cccs1)c1cccs1,inactive,,
O=C1C(c2[nH]c3ccc(S(=O)(=O)O)cc3c2O)=Nc2ccc(S(=O)(=O)O)cc21,inactive,,
CO[C@H]1/C=C\O[C@@]2(C)Oc3c(C)c(O)c4c(O)c(c5c(nc6cc(C)ccn65)c4c3C2=O)NC(=O)/C(C)=C\C=C/[C@H](C)[C@H](O)[C@@H](C)[C@@H](O)[C@@H](C)[C@H](OC(C)=O)[C@@H]1C,inactive,,

Compound,Potency,outcome,"activity change, negative = inhibition"
CN(C)/C(N)=N/C(=N)N,,inactive [setting not given],
C[C@@H]1C[C@H]2[C@@H]3CCC4=CC(=O)C=C[C@]4(C)[C@@]3(F)[C@@H](O)C[C@]2(C)[C@@]1(O)C(=O)COP(=O)(O)O,,inactive [at 11.4 µM],
CCCC(=O)O[C@]1(C(=O)COC(=O)CC)[C@@H](C)C[C@H]2[C@@H]3CCC4=CC(=O)C=C[C@]4(C)[C@@]3(F)[C@@H](O)C[C@@]21C,inactive,,
CC(CCc1ccc(O)cc1)NCC(O)c1ccc(O)cc1 (stereo not given),inactive,,
OC[C@H]1OC(O)C[C@@H](O)[C@@H]1O (stereo not given in full),inactive,,
CC1(C)S[C@@H]2[C@H](NC(=O)C(C(=O)Oc3ccc4c(c3)CCC4)c3ccccc3)C(=O)N2[C@H]1C(=O)O (stereo not given in full),inactive,,
C[C@H](CCC(=O)O)[C@H]1CC[C@H]2[C@@H]3[C@H](O)C[C@@H]4C[C@H](O)CC[C@]4(C)[C@H]3C[C@H](O)[C@]12C,inactive,,
NC[C@@H]1O[C@H](O[C@H]2[C@@H](O)[C@H](O[C@@H]3[C@@H](O)[C@H](N)C[C@H](N)[C@H]3O[C@H]3O[C@H](CO)[C@@H](O)[C@H](O)[C@H]3N)O[C@@H]2CO)[C@H](N)[C@@H](O)[C@@H]1O,,,-8.64% [at 0.573 µM]
O=C(Cc1cccs1)NC1C(=O)N2C(C(=O)[O-])=C(C[n+]3ccccc3)CSC12 (stereo not given),inactive,,
COC(=O)N[C@H](C(=O)N1CCC[C@H]1C(=O)Nc1ccc([C@@H]2CC[C@@H](c3ccc(NC(=O)[C@@H]4CCCN4C(=O)[C@@H](NC(=O)OC)C(C)C)cc3)N2c2ccc(C(C)(C)C)cc2)cc1)C(C)C,inactive,,
CC(C)(C)C(=O)OCC(=O)[C@H]1CC[C@H]2[C@@H]3CCC4=CC(=O)CC[C@]4(C)[C@H]3CC[C@]12C,inactive,,
NC(=O)OCC(O)COc1ccc(Cl)cc1 (stereo not given),inactive,,
CC(C=CC1=C(C)CCCC1(C)C)=CC=CC(C)=CC(=O)Oc1c(C)c(C)c2c(c1C)CC[C@@](C)(CCC[C@H](C)CCC[C@H](C)CCCC(C)C)O2,,,-3.62% [at 5.34 µM]
CCC(C)CCCCC(=O)NC(CCN)C(=O)NC(C(=O)NC(CCN)C(=O)NC1CCNC(=O)C(C(C)O)NC(=O)C(CCN)NC(=O)C(CCN)NC(=O)C(CC(C)C)NC(=O)C(Cc2ccccc2)NC(=O)C(CCN)NC1=O)C(C)O (stereo not given) ({Octanoyl(6-Me)}-[Dab]T[Dab][Dab][Dab]FL[Dab][Dab]T; lactam 4-C; configuration not given here),inactive,,
O=C[C@H](O)[C@@H](O)[C@H](O)[C@H](O)CO,inactive,,
CCCCCCCCCCCCCCCCOc1nc2ccc(C)cc2c(=O)o1,inactive,,
CCCC(=O)O[C@]1(C(=O)COC(C)=O)CC[C@H]2C3C[C@H](F)C4=CC(=O)C=C[C@]4(C)[C@@]3(F)[C@@H](O)C[C@@]21C (stereo not given in full),inactive,,
COC(=O)CCC(=O)CN,inactive,,
CCCCCCCCCCCC(=O)OCN1C(=O)CCc2ccc(OCCCCN3CCN(c4cccc(Cl)c4Cl)CC3)cc21,inactive,,
CC(O)C(CO)NC(=O)C1CSSCC(NC(=O)C(N)Cc2ccccc2)C(=O)NC(Cc2ccccc2)C(=O)NC(Cc2c[nH]c3ccccc23)C(=O)NC(CCCCN)C(=O)NC(C(C)O)C(=O)N1 (stereo not given),inactive,,
